# From PubChem BioAssay
# MBD2 inh: inhibitors of human MBD2 binding to methylated oligonucleotide; TR-FRET; AID 686964; Q9UBB5; inhibition, % at 4.4 µM; actives 0.31% (n = 370,000); in the data active = inhibition above about 13%
# PRMT1 inh: blocks human protein arginine methyltransferase 1; inhibition, % at 2.79 µM; AID 652257; actives 1.3% (n = 370,000); recombinant PRMT1, activity-based probe fluorescence polarization; Q99873;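 active = inhibition above about 21% made by adding two undisclosed values, limit read from the data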
# UHRF1 binding: human UHRF1 methylated DNA binding inhibitors | Q96T88 | UHRF1 binding to methylated oligo, TR-FRET | inhibition, % at 4.4 µM | actives 0.75% (n = 370,000) | AID 687016; in the data active = inhibition above about 21%;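 also: UHRF1 SRA domain binding a hemimethylated CpG hairpin DNA probe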
# Target sequence (Q96T88 whole entry, looked up, the tested form may be a part): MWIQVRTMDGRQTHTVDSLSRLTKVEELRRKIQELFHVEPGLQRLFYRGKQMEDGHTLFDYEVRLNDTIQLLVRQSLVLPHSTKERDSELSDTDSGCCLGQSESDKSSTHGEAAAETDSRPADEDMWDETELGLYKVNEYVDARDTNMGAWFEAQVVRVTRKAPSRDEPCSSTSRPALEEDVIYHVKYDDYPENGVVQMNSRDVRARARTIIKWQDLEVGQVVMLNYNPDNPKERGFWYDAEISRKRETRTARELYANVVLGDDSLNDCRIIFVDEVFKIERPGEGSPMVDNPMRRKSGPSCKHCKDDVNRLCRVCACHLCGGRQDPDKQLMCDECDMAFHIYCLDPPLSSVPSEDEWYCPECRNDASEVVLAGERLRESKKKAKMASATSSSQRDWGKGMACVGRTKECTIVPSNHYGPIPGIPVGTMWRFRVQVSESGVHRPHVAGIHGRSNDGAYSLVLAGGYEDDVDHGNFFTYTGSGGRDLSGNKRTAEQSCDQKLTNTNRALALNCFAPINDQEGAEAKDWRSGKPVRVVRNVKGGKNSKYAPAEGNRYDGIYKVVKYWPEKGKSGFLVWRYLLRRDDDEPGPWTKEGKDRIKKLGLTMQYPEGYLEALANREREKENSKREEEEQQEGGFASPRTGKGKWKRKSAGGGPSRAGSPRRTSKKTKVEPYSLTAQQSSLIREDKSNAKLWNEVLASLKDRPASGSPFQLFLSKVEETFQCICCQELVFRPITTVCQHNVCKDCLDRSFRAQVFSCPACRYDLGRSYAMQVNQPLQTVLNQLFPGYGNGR
# LEDGF integ inh: blocks HIV-1 LEDGF/p75-dependent DNA integration; TR-FRET IN-LEDGF/p75 DNA integration, Eu/Cy5; inhibition, % at 3.7 µM; actives 0.64% (n = 370,000); AID 743269;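 active = inhibition above the screen-wide mean plus 3 SD, cut at about 13% in these data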;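 also: signal is the Cy5 over europium emission ratio at 671 and 618 nm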
# A number is an active result; n = inactive. Most compounds without a hit are left out; they make up all but 2.5% or so of the library.
SMILES,MBD2 inh,PRMT1 inh,UHRF1 binding,LEDGF integ inh
CCCc1ccc(C(O)c2ncc(-c3cccc(C)c3)[nH]2)cc1 (stereo not given),n,n,n,n
CC(=O)NC1C(=O)N=C(SC(C)C(=O)Nc2cccc(Cl)c2)NC1=O (stereo not given),n,22,n,n
COc1cc(OC)c2ccc(=O)oc2c1C(CCN1CCOCC1)c1ccc2c(c1)OCO2 (stereo not given),n,n,26,n
CC(=O)c1cccc(NC(=O)c2cc(C)no2)c1,n,n,64,n
Cc1ccccc1NC(=O)c1c(C)[nH]c(=S)c(C#N)c1-c1ccco1,n,24,n,n
CC(C)(C)NC(=O)C(c1ccc(-c2ccccc2)cc1)n1c(=O)c(-c2ccco2)nc2ccccc21 (stereo not given),n,n,n,n
CCOC(=O)CCC(NC(=O)CC(=O)NC(CCC(=O)OCC)C(=O)OCC)C(=O)OCC (stereo not given),n,n,36,n
O=C(Nc1ccc(-c2nc3ccccc3c(=O)o2)cc1)c1ccco1,n,n,21,n
O=C(O)COc1ccccc1/C=C1\SC(=S)N(/N=C/c2ccccc2O)C1=O,n,23,n,n
CC(=O)NC1CCCCN(Cc2cccc(F)c2)C1=O (stereo not given),n,n,n,n
CCN(c1ccccc1)S(=O)(=O)c1ccc(C(=O)N2CCN(c3ccccc3F)CC2)cc1,n,n,n,n
O=C(Nc1cccc(F)c1)/C(=C\c1ccco1)NC(=O)c1ccco1,n,24,n,n
Cc1ccc(-c2nc3sc(C#N)c(N)n3c(=O)c2C#N)cc1,n,81,n,n
Cn1ccnc1C(=O)c1cc(SCC(=O)NCc2ccccc2)nc2ccccc12,n,n,26,n
COc1ccc(-c2cc(-c3ccc(O)cc3)nc(N)c2C#N)cc1OC,n,n,n,n
COc1ccc(C(=O)Nc2ccccc2C(=O)NC2CC2)c(OC)c1OC,n,n,n,n
Cc1cc(SCNC(=O)c2ccccc2)nc(C(C)C)n1,n,n,n,n
O=C(NCc1ccco1)C1Cc2ccccc2CN1S(=O)(=O)c1ccccc1F (stereo not given),n,n,n,14
COC(=O)CSc1nc2nc(-c3cccs3)cc(C(F)(F)F)c2c(=O)[nH]1,n,n,n,n
O=C(NCc1cccnc1)c1ccc(Cl)c(Cl)c1,n,n,37,n
O=C(NCc1cccnc1)C(=O)Nc1ccc([N+](=O)[O-])cc1,n,n,22,n
COc1cc(/C=N/NC(=O)c2nnn(-c3nonc3N)c2C(C)C)ccc1OCc1ccc(F)cc1,n,n,21,n
Cc1nnc(SCC(=O)Nc2sccc2C#N)s1,n,n,n,n
CC(C)(C)OC(=O)NCCCc1ccc2c(c1)[C@]1(CCC[C@@H](OCc3ccccc3)[C@@H]1NC(=O)CCc1ccccc1)C(=O)N2Cc1ccccc1,n,n,n,n
O=C(CN1C(=O)NC2(CCCC2)C1=O)OCc1ccc(Cl)c(Cl)c1,n,n,n,n
SMILES,MBD2 inh,PRMT1 inh,UHRF1 binding,LEDGF integ inh
O=C(Nc1cccc(Oc2ccccc2)c1)c1ccc(-n2cncn2)c2ccoc12,n,n,n,n
N#Cc1c(NC(NC(=O)c2ccco2)C(=O)c2ccccc2)sc2c1CCCC2 (stereo not given),n,23,n,n
O=C(CN1CCCCC1)Nc1c2c(nc3ccccc13)N(c1ccccc1)CC2,n,n,n,14.3
CN(C(=O)COC(=O)c1ccc(=O)n(Cc2ccccc2)n1)C1CCS(=O)(=O)C1 (stereo not given),n,n,n,n
COc1ccc(S(=O)(=O)N2CCN(CC(=O)c3ccc(O)c(O)c3)CC2)cc1,n,n,n,61
CCn1c(=O)c(C(=O)NNS(=O)(=O)c2ccc(C)cc2)c(O)c2ccccc21,n,n,n,n
CN(C(=O)c1cccc(C#N)c1)c1nnc(-c2ccccn2)s1,n,n,22,n
CC(=O)N1CCCN(C(=O)CCn2nnc3ccccc32)CC1,n,n,91,n
O=C1CC(N(O)C2CC(=O)N(Cc3ccccc3)C2=O)C(=O)N1Cc1ccccc1 (stereo not given),n,n,n,n
COC(=O)CCC/C=C1/SCC(NC(=O)c2ccccc2)C1O (stereo not given),n,n,n,n
CSCCC(NC(=O)c1ccccc1Cl)C(=O)NCC(c1cccs1)N(C)C (stereo not given),n,n,n,n
O=C(N/N=C/c1cc(Cl)cc(Cl)c1O)c1ccncc1,n,24,n,n
CCCn1c(NC(=O)c2ccccc2)nc(Cc2ccccc2)c1-c1ccc(OC)cc1,n,n,n,n
O=C(c1ccc(Cl)cc1)C1CCN(c2ncnc3sccc23)CC1,n,n,n,n
Fc1ccc(C2=Nc3cccc4cccc(c34)N2)cc1,n,n,n,n
Cc1cccc(C)c1NC(=O)C1(C)CCC(=O)N1c1cc(C(C)(C)C)nn1C (stereo not given),n,n,22,n
Cn1c(=O)[nH]c(=O)c2c1nc([N+](=O)[O-])n2Cc1ccccc1,n,n,n,n
COC(=O)c1cccc(COC(=O)c2cccnc2SC)c1,n,n,34,n
Cn1c(SCC(=O)NCc2ccco2)nnc1-c1ccccc1,n,n,n,n
CC(=O)N1CCOc2cc(S(=O)(=O)NC(C)c3ccccc3)c(Cl)cc21 (stereo not given),n,n,30,n
O=[N+]([O-])c1ccc(CS(=O)c2ccccc2)cc1 (stereo not given),n,n,n,n
CCOc1ccc(OCCC(=O)N2CCc3cc(OC)c(OC)cc3C2)cc1,n,n,n,n
O=S(=O)(c1ccccc1)N1CCN(Cc2cccc(Br)c2)CC1,n,n,n,n
O=S(=O)(Nn1c(O)c(C=C2N=c3ccccc3=N2)sc1=S)c1ccccc1,n,n,n,n
CCN(CC(=O)NCc1cccs1)C(=O)c1ccc(Cl)c(Cl)c1,n,n,35,n
SMILES,MBD2 inh,PRMT1 inh,UHRF1 binding,LEDGF integ inh
COc1ccc(-c2cn(-c3ccccc3)c(=S)[nH]2)cc1OC,n,23.2,n,n
N#Cc1ccc(C(C(=O)NC2CCCCC2)n2c(=O)c(-c3ccco3)nc3ccccc32)cc1 (stereo not given),n,22,n,n
O=C(N/C(=C/c1ccc(Cl)cc1)C(=O)N1CCCC1)c1ccccc1,n,n,n,n
COc1ccc(N2C(=O)CC(N3CCOCC3)C2=O)cc1 (stereo not given),n,21,n,n
O=C(Nc1ccccc1Br)C(=O)N1CCCC1,n,n,n,n
CCOc1ccccc1C1CC(=O)Nc2cc3c(cc21)OCCO3 (stereo not given),n,n,23,n
CCOc1ccccc1NC(=O)C1C2CCC3C(CCC21)C3(Cl)Cl (stereo not given),n,n,26,n
CC(C)CC1Nc2ncnc(N3CCN(c4ccccn4)CC3)c2N(Cc2ccc(Br)cc2)C1=O (stereo not given),n,n,n,n
O=C(c1ccco1)[C@@H]1[C@@H]2C(=O)N(c3ccc(Br)cc3)C(=O)[C@@H]2C2c3ccccc3C=CN21 (stereo not given in full),n,25,n,n
